High-throughput results as filed in PubChem BioAssay.
D2 PAM-1: positive allosteric modulators of human D2 dopamine receptor; potentiation, % at 10 µM; hit rate 0.34% among 340,000; P14416; HEK293 T-REx D2, calcium flux, EC20 dopamine potentiation;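 active means potentiation over 3 SD above the plate norm, cut at about 30% in these data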; further: 0% is about no effect
Target sequence (P14416 whole entry, looked up): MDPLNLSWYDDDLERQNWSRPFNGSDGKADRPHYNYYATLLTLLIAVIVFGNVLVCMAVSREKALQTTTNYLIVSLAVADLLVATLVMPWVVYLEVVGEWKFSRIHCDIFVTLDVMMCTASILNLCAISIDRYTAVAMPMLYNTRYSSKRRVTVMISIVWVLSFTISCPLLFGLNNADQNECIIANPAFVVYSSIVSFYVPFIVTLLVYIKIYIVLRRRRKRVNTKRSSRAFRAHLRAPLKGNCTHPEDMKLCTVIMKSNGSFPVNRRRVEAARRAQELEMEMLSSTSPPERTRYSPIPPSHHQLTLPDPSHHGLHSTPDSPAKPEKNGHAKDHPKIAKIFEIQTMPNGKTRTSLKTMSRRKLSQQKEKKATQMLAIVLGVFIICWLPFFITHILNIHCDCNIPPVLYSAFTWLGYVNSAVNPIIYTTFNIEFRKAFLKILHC
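Potentiation of an EC20 dopamine calcium response measured kinetically over 180 s, after a preceding 180 s compound-only read flagging agonists. Cells: inducible Hek293 Trex D2 line, 4000/well, cultured overnight at 30 C before dye loading.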
D2 PAM-2: positive allosteric modulators of human D2 dopamine receptor. P14416. DiscoveRx D2 beta-arrestin cells, luminescence, 90 min; 100% = 57 uM dopamine signal. potentiation, % (no concentration beside the values). hit rate 0.23% among 360,000; in the data active means potentiation above about 50%
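D2 cells co-treated with compound plus 50 nM dopamine (EC20) for 90 min at 37 deg C to detect potentiation. Beta-arrestin recruitment was read as enzyme-fragment luminescence after 1 h at ambient temperature. Full response was set by 57 uM dopamine.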
D2 ag-1: activates the human D2 dopamine receptor. P14416. DiscoveRx PathHunter D2 beta-arrestin, luminescence, 90 min; 100% = 57 uM dopamine signal. activation, % (concentration not given with the values). hit rate 0.084% among 360,000. AID 624465; in the data active means activation above about 40%
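DiscoveRx PathHunter D2 beta-arrestin cells (2,100/well) attached overnight, then compound-stimulated 90 min at 37 C in HBSS/10 mM HEPES/0.1% Tween-20 buffer; beta-galactosidase complementation read by luminescence after 1 h at ambient temperature. Dopamine 57 uM final (EC100) as control.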
D2 ag-2: activates the human D2 dopamine receptor; P14416; HEK293 T-REx D2 cells, calcium flux agonist mode; activation, % at 2 µM; hit rate 0.53% among 340,000;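 active means activation over 3 SD above normal in the single-dose calcium agonist read, cut at about 30% in these data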; further: 0% is about no effect
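HEK293 Trex D2 cells, tetracycline-induced, o/n 30 C 5% CO2; no-wash Ca dye, RT 30–90 min; 10-cycle baseline, 23 nl cpd added, kinetic Ca read 180 s; agonist hits = positive Ca response.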
D2 antag: antagonizes the human D2 dopamine receptor; HEK293 TREx D2 cells, calcium flux, dopamine EC80; AID 485344; hit rate 2% among 340,000; P14416; inhibition, % at 10 µM; in the data active means inhibition above about 30%; inactive means below that, where a call was filed; further: 0% is about no effect
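Inhibition of EC80 dopamine-driven calcium flux, recorded kinetically, defines activity here; cells are a tetracycline-induced HEK293 T-REx line expressing force-coupled D2.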
Starred values were filed as active, the others as inactive; . = no result shown; ! = not confirmed by another sample. The list is not random: actives were taken first. Their share in the collection is about 2.4%.

SMILES	D2 PAM-1	D2 PAM-2	D2 ag-1	D2 ag-2	D2 antag
COc1cc(OC)cc(C(=O)Nc2ccc(S(=O)(=O)Nc3nc(C)cc(C)n3)cc2)c1	1	-4	5	-1	34*
CC(C)CCn1c(SCc2ccc(F)cc2Cl)nc2ccsc2c1=O	9	.	.	0	.
O=C(NCC(c1cccnc1)N1CCc2ccccc21)c1cccc(Br)c1 (stereo unspecified)	-7	.	.	1	.
Cc1cc(=O)n(Cc2cccc(Cl)c2)c2c1c(C)nn2-c1ccccc1	11	.	.	0	.
CC(NS(=O)(=O)c1ccc(OCC(=O)N2CCOCC2)c(Cl)c1)c1ccccc1 (stereo unspecified)	-2	-4	-1	0	3
COc1ccc(-c2cc(-c3ccc(C)cc3)nc3c2COc2ccccc2-3)cc1	-3	.	.	0	.
Cc1ccc(S(=O)(=O)Nc2ccc3c(c2)nc(CCN2CCOCC2)n3C)cc1	-5	-17	2	-2	5
CCn1cc(C(=O)N2CCOCC2)c(=O)c2cc(S(=O)(=O)N(C)C3CCCCC3)ccc21	32*	-2	-3	-1	0
COc1ccc(C2(CNC(=O)C(=O)Nc3ccccc3C)CCCC2)cc1OC	8	.	.	3	.
COc1ccc(C(C#N)(CCC#N)CCC#N)cc1OC	-24	-20	-2	2	80*
Cc1cc(C)nc(N/N=C/c2ccccc2)n1	6	-5	-3	1	44*
COc1ccc2nc(NC(=O)C3CCN(S(=O)(=O)c4cnc[nH]4)CC3)sc2c1	16	-7	-1	0	32*
Cc1cc(NC(=O)NC(=O)c2cccc(OC(F)(F)C(F)F)c2)n[nH]1	-5	-7	-5	1	-2
Cc1ccc(C2CC(c3ccccc3)=NN2c2ccccc2)o1 (stereo unspecified)	-3	-9	-6	-1	36*
O=C(CSc1nc(C2CCCCC2)nc2ccccc12)NCc1ccco1	-10	-2	-3	-1	67*
COc1ccc(CCNC(=O)COC(=O)CCC(=O)c2cccs2)cc1OC	.	-6	2	.	.
CCn1cc(C(=O)O)c(=O)c2cc(F)c(N3CCN(C(=S)NC(=O)c4ccccc4Br)CC3)cc21	31*	-10	-2	-2	6
CCCCSCCCNC(=O)c1ccc2c(c1)N(CC)C(=O)c1ccccc1S2=O (stereo unspecified)	-28	-20	-2	1	30*
Cc1nn(-c2ccccc2)c(C)c1C(=O)OCC(=O)N(C)C1CCS(=O)(=O)C1 (stereo unspecified)	0	-2	-1	1	38*
CC1=C(C(=O)OCC2CCCO2)C(c2coc3ccc(Cl)cc3c2=O)C2=C(CCCC2=O)N1 (stereo unspecified)	23	-26	-1	0	1
C/C(CC(=O)N1CCN(C=O)CC1)=N\NC(=O)c1cc2ccccc2cc1O	-10	51*	-6	0	7
Cc1ccc(-c2nn(-c3cccc(F)c3)cc2CN2CCN(c3ccccn3)CC2)o1	-26	-18	-4	7	80*
COc1cc(C(=O)Nc2ccc(S(=O)(=O)NC(C)C)cc2)cc(OC)c1OC	0	-6	2	0	31*
CCc1ccc2[nH]c(=O)c(C(c3nnnn3Cc3ccccc3)N3CCOCC3)cc2c1 (stereo unspecified)	-6	1	1	0	36*
N#Cc1cccc(NC(=O)Nc2cccs2)c1	-1	-22	3	0	1
SMILES	D2 PAM-1	D2 PAM-2	D2 ag-1	D2 ag-2	D2 antag
CC1Cc2ccccc2N1C(=O)CSc1nnc2n1C(C)(C)Cc1ccccc1-2 (stereo unspecified)	34*	-12	-3	-1	1
CC(C)c1nnc(NC(=O)CC23CC4CC(CC(C4)C2)C3)s1	2	-2	-7	4	36*
COc1ccc(C=O)c2[nH]c3c(Cl)ncnc3c12	7	9	5	0	-3
Nc1ccc(C(=O)N/N=C\C=C\c2cccc([N+](=O)[O-])c2)cc1	-4	-4	-2	3	48*
O=C1C(Cl)=C(NCCCN2CCOCC2)C(=O)c2ccccc21	.	1	4	.	.
C[C@@H]1CCCCO[C@H](CN(C)C(=O)Cc2ccccc2)[C@@H](C)CN([C@H](C)CO)C(=O)c2cc(N(C)C)ccc2O1	.	6	-2	.	.
Nc1ccn([C@@H]2O[C@H](C(=O)NCc3ccc4c(c3)OCO4)[C@@H](O)[C@H]2O)c(=O)n1	.	-3	-6	.	.
O=C(Nc1cnn(Cc2c(Cl)cccc2Cl)c1)C(c1ccccc1)c1ccccc1	33*	1	-1	0	16
Cc1nc2c(C(=O)NCCC(C)C)c[nH]n2c(=O)c1Cc1ccccc1F	5	5	3	1	37*
Cc1ccc(C)c(OCCC(=O)NNC(=O)c2ccccc2)c1	-4	-8	1	1	-29
Cc1c(N2C(=O)c3ccc4c5c(ccc(c35)C2=O)CC4)c(=O)n(-c2ccccc2)n1C	4	61*	6	0	-6
CCCN1CN(Cc2ccco2)c2nc3ccccc3n2C1	9	8	-1	-2	43*
Cc1ncc([N+](=O)[O-])n1CCO	5	-2	-6	0	38*!
CCOc1ccc(-c2nnc(N)s2)cc1	74*	-9	-1	0	1
CC(C)NC(=O)CN(Cc1ccc2c(c1)OCO2)C(=O)CCC(=O)Nc1ccccn1	9	1	-1	0	43*
Cn1c(Cc2ccccc2)nnc1SCC(=O)NC1CC1	-1	-3	2	0	-10
Cc1ccc(NC(=O)CNCc2cccs2)c(Br)c1	8	-5	-1	0	32*
O=C(O)c1ccccc1SCC(=O)N1CCCCC1	3	3	-1	0	0
CN(C)S(=O)(=O)c1ccc2c(c1)N(CC(=O)Nc1ccc(OC(F)(F)F)cc1)C(=O)CS2	-1	.	.	1	.
CCN(CC)CCNCC(O)(c1ccc(Cl)cc1)c1ccc(Cl)cc1	-25	-16	-1	.	.
O=C(COc1ccc(S(=O)(=O)N2CCCCC2)cc1)N1CCCC1	-9	-2	-2	0	31*
CCc1ccc(-c2nn(CC(=O)NCc3ccccc3)c3c2cnc2ccc(F)cc23)cc1	15	.	.	1	.
O=C1CCCc2c1cc(C(=O)Nc1ccc(Br)cn1)c(=O)n2-c1ccccc1	-3	55*	11	4	10
CCN(CC(=O)Nc1cc(Cl)ccc1C)C(=O)C1CC(=O)N(Cc2ccccc2)C1 (stereo unspecified)	-25	-13	3	0	7
Clc1ccc(OCCN2CCCCC2)c(Cl)c1	-21	-27	-2	0	72*
O=[N+]([O-])c1ccc(C2=NN(c3ccccc3)C(c3ccco3)C2)cc1 (stereo unspecified)	3	-6	0	56*	-3
Cc1ccc(CSc2ccc(S(=O)(=O)N3CCCC3)cn2)cc1	6	0	-3	-2	8
